# Experimental data: paper PMC12529666, “Dysregulation of AGO2-miRNA dynamics underlies the AGO2-associated Lessel–Kreienkamp syndrome”
# B1: GCGCTTCA (ssRNA)
# RNA 1: GAGUUCUACAGUCCGACGAUCCCAACGCGCUUCACACCUGGAAUUCUCGGGUGCCAA
# RNA 2: UGGAGUGUGACAAUGGUGUUUG
# DNA 1: GATCGTCGGACTGTAGAACTC
# DNA 2: TTGGCACCCGAGAATTCCA
# modifications: constant regions annealed to DNA blockers; guide miR-122 5' phosphate
# B2: GTGCCTCA (ssRNA)
# RNA 1: GAGUUCUACAGUCCGACGAUCCCAACGUGCCUCACACCUGGAAUUCUCGGGUGCCAA
# RNA 2: UGGAGUGUGACAAUGGUGUUUG
# DNA 1: GATCGTCGGACTGTAGAACTC
# DNA 2: TTGGCACCCGAGAATTCCA
# modifications: constant regions annealed to DNA blockers; guide miR-122 5' phosphate
# B3: GCGCCCCG (ssRNA)
# RNA 1: GAGUUCUACAGUCCGACGAUCCCAACGCGCCCCGCACCUGGAAUUCUCGGGUGCCAA
# RNA 2: UGGAGUGUGACAAUGGUGUUUG
# DNA 1: GATCGTCGGACTGTAGAACTC
# DNA 2: TTGGCACCCGAGAATTCCA
# modifications: constant regions annealed to DNA blockers; guide miR-122 5' phosphate
# B4: ATATCCCA (ssRNA)
# RNA 1: GAGUUCUACAGUCCGACGAUCCCAACAUAUCCCACACCUGGAAUUCUCGGGUGCCAA
# RNA 2: UGGAGUGUGACAAUGGUGUUUG
# DNA 1: GATCGTCGGACTGTAGAACTC
# DNA 2: TTGGCACCCGAGAATTCCA
# modifications: constant regions annealed to DNA blockers; guide miR-122 5' phosphate
# B5: ACACTCTG (ssRNA)
# RNA 1: GAGUUCUACAGUCCGACGAUCCCAACACACUCUGCACCUGGAAUUCUCGGGUGCCAA
# RNA 2: UGGAGUGUGACAAUGGUGUUUG
# DNA 1: GATCGTCGGACTGTAGAACTC
# DNA 2: TTGGCACCCGAGAATTCCA
# modifications: constant regions annealed to DNA blockers; guide miR-122 5' phosphate
# B6: ACGTCTTA (ssRNA)
# RNA 1: GAGUUCUACAGUCCGACGAUCCCAACACGUCUUACACCUGGAAUUCUCGGGUGCCAA
# RNA 2: UGGAGUGUGACAAUGGUGUUUG
# DNA 1: GATCGTCGGACTGTAGAACTC
# DNA 2: TTGGCACCCGAGAATTCCA
# modifications: constant regions annealed to DNA blockers; guide miR-122 5' phosphate
# B7: GTGTCTTA (ssRNA)
# RNA 1: GAGUUCUACAGUCCGACGAUCCCAACGUGUCUUACACCUGGAAUUCUCGGGUGCCAA
# RNA 2: UGGAGUGUGACAAUGGUGUUUG
# DNA 1: GATCGTCGGACTGTAGAACTC
# DNA 2: TTGGCACCCGAGAATTCCA
# modifications: constant regions annealed to DNA blockers; guide miR-122 5' phosphate
# B8: ACGCCCTA (ssRNA)
# RNA 1: GAGUUCUACAGUCCGACGAUCCCAACACGCCCUACACCUGGAAUUCUCGGGUGCCAA
# RNA 2: UGGAGUGUGACAAUGGUGUUUG
# DNA 1: GATCGTCGGACTGTAGAACTC
# DNA 2: TTGGCACCCGAGAATTCCA
# modifications: constant regions annealed to DNA blockers; guide miR-122 5' phosphate
# B9: ATGTTTTA (ssRNA)
# RNA 1: GAGUUCUACAGUCCGACGAUCCCAACAUGUUUUACACCUGGAAUUCUCGGGUGCCAA
# RNA 2: UGGAGUGUGACAAUGGUGUUUG
# DNA 1: GATCGTCGGACTGTAGAACTC
# DNA 2: TTGGCACCCGAGAATTCCA
# modifications: constant regions annealed to DNA blockers; guide miR-122 5' phosphate
# B10: ACGTCCTA (ssRNA)
# RNA 1: GAGUUCUACAGUCCGACGAUCCCAACACGUCCUACACCUGGAAUUCUCGGGUGCCAA
# RNA 2: UGGAGUGUGACAAUGGUGUUUG
# DNA 1: GATCGTCGGACTGTAGAACTC
# DNA 2: TTGGCACCCGAGAATTCCA
# modifications: constant regions annealed to DNA blockers; guide miR-122 5' phosphate
# How the values were obtained:
# Assay in all cases: RNA Bind-n-Seq (nitrocellulose filter binding and sequencing); miR-122 guide loaded in AGO2; 60 min incubation; 30 mM Tris pH 8.0, 100 mM potassium acetate, 2 mM magnesium acetate, 0.5 mM TCEP, 0.005% NP-40, 0.01 mg/ml yeast tRNA; 3 nM AGO2-miR-122, 100 nM RNA library; 60; high values mean tight binding
# Settings in all cases: protein: recombinant; tags: His6 (N-terminal, pFastBac HTA)
# [1] = target: AGO2 WT (phosphosite mutant background) (Homo sapiens, UniProt Q9UKV8 1-859, S387D;S824A;S828D;S831D;S834A)
# Method in brief: (§1)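 His-tagged AGO2 was expressed in Sf9 insect cells by baculovirus, loaded with a synthetic guide RNA, and purified by Ni-NTA and a biotinylated capture oligo. Bound RNA was extracted, reverse-transcribed, barcode-amplified and Illumina-sequenced. Fold enrichment is each sequence's read fraction divided by its input-library read fraction.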
# [2] = target: AGO2 L192P (Homo sapiens, UniProt Q9UKV8 1-859, L192P;S387D;S824A;S828D;S831D;S834A)
# Method in brief: as §1
# [3] = target: AGO2 A367P (Homo sapiens, UniProt Q9UKV8 1-859, A367P;S387D;S824A;S828D;S831D;S834A)
# Method in brief: as §1
# [4] = target: AGO2 T357M (Homo sapiens, UniProt Q9UKV8 1-859, T357M;S387D;S824A;S828D;S831D;S834A)
# Method in brief: as §1
# [5] = target: AGO2 F182del (Homo sapiens, UniProt Q9UKV8 1-859, S387D;S824A;S828D;S831D;S834A;del182-182)
# Method in brief: as §1
# Chain of AGO2 L192P (Q9UKV8 whole entry L192P/S387D/S824A/S828D/S831D/S834A): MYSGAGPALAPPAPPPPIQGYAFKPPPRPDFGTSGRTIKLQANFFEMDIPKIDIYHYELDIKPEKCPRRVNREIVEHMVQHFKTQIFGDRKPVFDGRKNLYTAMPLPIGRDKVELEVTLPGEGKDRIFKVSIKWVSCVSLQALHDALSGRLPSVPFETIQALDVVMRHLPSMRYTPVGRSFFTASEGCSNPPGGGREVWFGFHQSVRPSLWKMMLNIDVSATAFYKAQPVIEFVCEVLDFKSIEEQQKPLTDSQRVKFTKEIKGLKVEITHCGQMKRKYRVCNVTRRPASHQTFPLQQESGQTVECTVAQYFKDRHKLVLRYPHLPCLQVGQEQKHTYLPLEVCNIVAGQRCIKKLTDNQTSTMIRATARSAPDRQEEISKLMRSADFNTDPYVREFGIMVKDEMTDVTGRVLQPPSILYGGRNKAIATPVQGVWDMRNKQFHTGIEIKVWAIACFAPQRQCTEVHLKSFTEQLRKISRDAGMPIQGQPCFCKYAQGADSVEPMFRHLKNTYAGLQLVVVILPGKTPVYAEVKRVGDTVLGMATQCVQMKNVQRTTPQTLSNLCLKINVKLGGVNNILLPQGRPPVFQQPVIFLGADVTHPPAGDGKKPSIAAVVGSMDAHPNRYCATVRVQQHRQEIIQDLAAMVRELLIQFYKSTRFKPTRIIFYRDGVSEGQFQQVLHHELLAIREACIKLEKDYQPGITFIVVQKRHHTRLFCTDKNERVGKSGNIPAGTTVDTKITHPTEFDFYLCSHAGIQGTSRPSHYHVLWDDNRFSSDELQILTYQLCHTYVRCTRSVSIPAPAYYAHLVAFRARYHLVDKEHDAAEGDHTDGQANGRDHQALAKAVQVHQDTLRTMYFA
# Chain of AGO2 WT (phosphosite mutant background) (Q9UKV8 whole entry S387D/S824A/S828D/S831D/S834A): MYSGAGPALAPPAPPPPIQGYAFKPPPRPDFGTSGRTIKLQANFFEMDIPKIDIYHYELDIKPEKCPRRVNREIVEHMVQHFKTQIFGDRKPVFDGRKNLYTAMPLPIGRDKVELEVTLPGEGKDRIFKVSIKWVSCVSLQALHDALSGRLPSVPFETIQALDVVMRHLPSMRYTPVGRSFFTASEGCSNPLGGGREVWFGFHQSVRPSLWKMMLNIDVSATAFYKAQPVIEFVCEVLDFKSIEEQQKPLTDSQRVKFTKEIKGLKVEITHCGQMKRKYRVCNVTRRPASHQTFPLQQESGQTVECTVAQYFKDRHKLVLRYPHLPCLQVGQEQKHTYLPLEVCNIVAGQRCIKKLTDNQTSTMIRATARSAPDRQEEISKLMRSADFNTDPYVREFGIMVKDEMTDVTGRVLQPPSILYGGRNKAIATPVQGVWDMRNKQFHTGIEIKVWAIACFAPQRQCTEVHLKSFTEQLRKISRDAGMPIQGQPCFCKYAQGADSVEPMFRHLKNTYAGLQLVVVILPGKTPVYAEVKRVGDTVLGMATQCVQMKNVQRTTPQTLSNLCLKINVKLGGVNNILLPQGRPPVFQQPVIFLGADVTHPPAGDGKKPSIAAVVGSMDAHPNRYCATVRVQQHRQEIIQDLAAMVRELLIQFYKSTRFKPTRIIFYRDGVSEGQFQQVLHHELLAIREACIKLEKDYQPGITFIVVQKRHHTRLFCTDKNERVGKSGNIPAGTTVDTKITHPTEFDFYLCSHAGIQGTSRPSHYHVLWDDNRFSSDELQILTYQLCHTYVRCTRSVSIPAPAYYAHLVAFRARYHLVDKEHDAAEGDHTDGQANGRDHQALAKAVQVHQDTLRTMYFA
# Chain of AGO2 T357M (Q9UKV8 whole entry T357M/S387D/S824A/S828D/S831D/S834A): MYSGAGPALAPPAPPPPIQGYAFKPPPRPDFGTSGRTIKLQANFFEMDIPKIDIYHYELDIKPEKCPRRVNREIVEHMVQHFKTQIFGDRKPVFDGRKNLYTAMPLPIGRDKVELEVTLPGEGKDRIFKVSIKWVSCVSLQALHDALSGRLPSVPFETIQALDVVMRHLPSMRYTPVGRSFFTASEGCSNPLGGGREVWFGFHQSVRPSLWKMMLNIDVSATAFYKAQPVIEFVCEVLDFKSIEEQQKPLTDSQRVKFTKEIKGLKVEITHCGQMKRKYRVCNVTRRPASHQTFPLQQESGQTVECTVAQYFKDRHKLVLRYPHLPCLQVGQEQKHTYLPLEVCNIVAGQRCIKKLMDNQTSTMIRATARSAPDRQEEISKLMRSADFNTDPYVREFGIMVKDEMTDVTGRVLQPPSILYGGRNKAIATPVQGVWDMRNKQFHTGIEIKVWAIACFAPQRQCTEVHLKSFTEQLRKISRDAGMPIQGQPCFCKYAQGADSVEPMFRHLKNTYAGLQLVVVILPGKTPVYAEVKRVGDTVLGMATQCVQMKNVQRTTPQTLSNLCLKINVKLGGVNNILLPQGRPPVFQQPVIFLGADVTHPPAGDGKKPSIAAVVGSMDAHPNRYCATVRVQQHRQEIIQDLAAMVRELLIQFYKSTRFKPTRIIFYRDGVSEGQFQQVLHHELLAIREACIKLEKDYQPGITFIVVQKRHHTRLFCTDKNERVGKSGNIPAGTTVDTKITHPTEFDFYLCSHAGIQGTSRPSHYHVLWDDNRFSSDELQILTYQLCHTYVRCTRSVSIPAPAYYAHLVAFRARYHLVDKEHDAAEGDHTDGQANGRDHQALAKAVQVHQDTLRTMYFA
# Chain of AGO2 F182del (Q9UKV8 other isoform, or with tags, fused parts or gaps S387D;S824A;S828D;S831D;S834A;del182-182): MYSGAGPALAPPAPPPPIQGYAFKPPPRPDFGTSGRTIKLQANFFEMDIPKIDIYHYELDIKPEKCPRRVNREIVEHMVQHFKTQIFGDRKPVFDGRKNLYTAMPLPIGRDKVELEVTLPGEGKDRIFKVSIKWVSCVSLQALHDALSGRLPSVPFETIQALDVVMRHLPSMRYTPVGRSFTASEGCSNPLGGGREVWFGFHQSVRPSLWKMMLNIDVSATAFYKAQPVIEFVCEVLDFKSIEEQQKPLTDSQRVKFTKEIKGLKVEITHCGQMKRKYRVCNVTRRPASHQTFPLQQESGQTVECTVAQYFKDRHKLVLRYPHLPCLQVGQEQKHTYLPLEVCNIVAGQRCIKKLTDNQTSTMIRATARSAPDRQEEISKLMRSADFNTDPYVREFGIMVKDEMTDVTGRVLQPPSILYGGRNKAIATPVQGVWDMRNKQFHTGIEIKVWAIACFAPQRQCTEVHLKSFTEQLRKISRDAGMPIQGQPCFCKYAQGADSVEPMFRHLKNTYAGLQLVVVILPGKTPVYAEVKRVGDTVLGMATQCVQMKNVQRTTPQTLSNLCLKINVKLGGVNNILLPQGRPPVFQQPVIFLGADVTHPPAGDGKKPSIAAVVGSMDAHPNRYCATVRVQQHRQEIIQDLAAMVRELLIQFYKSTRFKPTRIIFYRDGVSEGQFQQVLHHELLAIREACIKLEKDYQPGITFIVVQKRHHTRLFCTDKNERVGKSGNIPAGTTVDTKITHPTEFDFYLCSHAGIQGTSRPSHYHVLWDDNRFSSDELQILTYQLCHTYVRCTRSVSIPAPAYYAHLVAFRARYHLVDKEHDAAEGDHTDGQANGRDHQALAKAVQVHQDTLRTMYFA
# Chain of AGO2 A367P (Q9UKV8 whole entry A367P/S387D/S824A/S828D/S831D/S834A): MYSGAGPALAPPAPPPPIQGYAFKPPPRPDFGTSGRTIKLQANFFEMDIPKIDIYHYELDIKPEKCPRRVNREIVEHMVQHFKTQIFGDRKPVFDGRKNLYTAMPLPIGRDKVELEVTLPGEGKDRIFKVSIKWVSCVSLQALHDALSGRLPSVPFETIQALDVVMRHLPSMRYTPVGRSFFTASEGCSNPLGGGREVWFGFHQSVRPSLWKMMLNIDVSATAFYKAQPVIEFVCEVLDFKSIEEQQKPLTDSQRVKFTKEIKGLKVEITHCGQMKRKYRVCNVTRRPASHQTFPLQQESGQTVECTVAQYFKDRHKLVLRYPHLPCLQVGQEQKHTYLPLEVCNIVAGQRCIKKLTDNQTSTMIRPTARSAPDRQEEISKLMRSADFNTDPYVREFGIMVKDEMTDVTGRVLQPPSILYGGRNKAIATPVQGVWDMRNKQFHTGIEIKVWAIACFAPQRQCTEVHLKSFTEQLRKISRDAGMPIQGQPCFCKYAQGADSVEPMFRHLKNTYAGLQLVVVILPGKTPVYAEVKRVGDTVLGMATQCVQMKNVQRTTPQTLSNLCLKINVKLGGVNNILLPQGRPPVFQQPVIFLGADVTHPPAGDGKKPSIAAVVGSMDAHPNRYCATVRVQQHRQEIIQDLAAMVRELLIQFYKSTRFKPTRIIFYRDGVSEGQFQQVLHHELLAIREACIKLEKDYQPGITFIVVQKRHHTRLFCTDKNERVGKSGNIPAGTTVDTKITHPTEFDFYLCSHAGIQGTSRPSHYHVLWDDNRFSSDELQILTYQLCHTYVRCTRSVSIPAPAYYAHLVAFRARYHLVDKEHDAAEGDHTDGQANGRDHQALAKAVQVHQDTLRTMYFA
Binder,binding signal [1],binding signal [2],binding signal [3],binding signal [4],binding signal [5]
B1,0.123 fold enrichment over input,0.498 fold enrichment over input,0.238 fold enrichment over input,0.703 fold enrichment over input,0.289 fold enrichment over input
B2,0.122 fold enrichment over input,0.533 fold enrichment over input,0.232 fold enrichment over input,0.687 fold enrichment over input,0.326 fold enrichment over input
B3,0.12 fold enrichment over input,0.438 fold enrichment over input,0.18 fold enrichment over input,0.745 fold enrichment over input,
B4,,0.464 fold enrichment over input,0.195 fold enrichment over input,0.568 fold enrichment over input,0.249 fold enrichment over input
B5,0.933 fold enrichment over input,0.807 fold enrichment over input,0.794 fold enrichment over input,0.868 fold enrichment over input,2.4 fold enrichment over input
B6,0.13 fold enrichment over input,0.525 fold enrichment over input,0.269 fold enrichment over input,0.643 fold enrichment over input,0.333 fold enrichment over input
B7,,0.461 fold enrichment over input,0.173 fold enrichment over input,0.599 fold enrichment over input,
B8,,0.505 fold enrichment over input,0.194 fold enrichment over input,0.681 fold enrichment over input,
B9,0.12 fold enrichment over input,0.492 fold enrichment over input,0.247 fold enrichment over input,0.607 fold enrichment over input,0.21 fold enrichment over input
B10,,0.475 fold enrichment over input,0.205 fold enrichment over input,0.603 fold enrichment over input,0.187 fold enrichment over input
